The values below come from PubChem BioAssay AID504332 (National Center for Advancing Translational Sciences (NCATS), 2011).

Among all 350,000 compounds or so, about 31,000 (8.9%) were called active. Not shown: some 15% with an inconclusive outcome. For the sample, actives were picked, then their nearest neighbours and some compounds at random. A number with no mark means an inactive call. The call rests on the fitted dose curve; in most records, active means well fitted inhibition curve with a large enough effect; inconclusive means small, poorly fitted or top-dose-only effect; inactive means no such curve, though single readings can be large or run the other way.
On the % scale 0 is the no-effect control and ±100 the full control effect; potency means the concentration at half of the fitted maximal effect.

Sequence of Histone-lysine N-methyltransferase EHMT2 (Homo sapiens) (Q96KQ7 913-1193 limits assumed): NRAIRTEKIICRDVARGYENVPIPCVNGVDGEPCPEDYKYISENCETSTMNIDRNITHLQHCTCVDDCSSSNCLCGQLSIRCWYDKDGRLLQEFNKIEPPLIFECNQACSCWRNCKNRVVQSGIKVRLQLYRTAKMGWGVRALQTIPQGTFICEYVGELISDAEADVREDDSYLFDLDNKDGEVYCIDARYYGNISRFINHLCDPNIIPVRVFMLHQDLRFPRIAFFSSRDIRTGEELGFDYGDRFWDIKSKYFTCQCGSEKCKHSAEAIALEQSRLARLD

The assay concerns the target Histone-lysine N-methyltransferase EHMT2 (Homo sapiens) (UniProt Q96KQ7). Description: qHTS Assay for Inhibitors of Histone Lysine Methyltransferase G9a. Further: nearly all actives have a fitted effect of over 75% in size. The note with it: G9a H3K9 monomethylation, AlphaScreen, 2 h; series mostly up to 59 µM; activity, negative = inhibition: at the top concentration. The text has this:
Methylated lysines, on the N-terminal tails of histone proteins serve as epigenetic markers to recruit factors that can then modify local chromatin structure to lead to functional consequences. G9a and other members of the SUV39 family of the SET domain-containing superfamily of histone lysine methyltransferases (HMT) have been identified to specifically methylate Lys9 of histone H3 (H3K9). G9a catalyzes the mono- and di-methylation of H3K9 in mammalian euchromatic regions, where the resulting H3K9me2 is indicative of transcriptional repression. […] The inhibition of G9a will result in transcriptional activation and work synergistically with DNA methyltransferase and histone deacetylase inhibitors, to kill cancer cells. This qHTS assay for identification of G9a inhibitors is a chemiluminescence based AlphaScreen (PerkinElmer). Methylation of biotinylated-histone peptide is measured through specific antibody-based detection, in conjunction with streptavidin-coated donor and anti-IgG antibody-coated acceptor beads. The method is particularly well suited for detection of inhibitors acting by the desired histone peptide competitive mechanism and is applicable to testing other HMTs. Although AlphaScreen has significant advantages with its utility in a variety of epigenetic target assays, the primary screening data provided in this deposition should be used with caution due to the prevalence of screening artifacts. An AlphaScreen counterscreen is highly recommended to be run against any putative actives to eliminate non specific artifacts. Alternatively, one can use other AlphaScreen assays in PubChem to filter out promiscuous hits. Quinn et al. A chemiluminescence-based method for identification of histone lysine methyltransferase inhibitors. Mol Biosyst 6(5): 782-8. 2010. PMID: 20567762 [2] Baell,Holloway. New substructure filters for removal of pan assay interference compounds (PAINS) from screening libraries and for their exclusion in bioassays. J Med Chem. 53(7):2719-40. 2010. PMID: 20131845 NIH Molecular Libraries Probe Production Network [MLPCN] NIH Chemical Genomics Center [NCGC] Structural Genomics Consortium (SGC) NIH Grant: 5U54 MH084681-02
To each well of a 1,536w plate, 2ul of HMT enzyme (final 20nM) were added, using a nanoliter dispenser. The G9a- and GLP-inhibitor BIX-01294 (CID: 25150857) are used as an intraplate control, with a 16-point titration in duplicate. A Kalypsys pin-tool transferred 23nl of library compound solution in DMSO to each well. Following a 15 min incubation of enzyme with compounds at room temperature, 1ul mixture of b-H3K9 peptide substrate (final 500nM) and SAM cofactor (final 20uM) were added. Reactions were allowed to proceed at room temperature for 2 hours. Methylated b-H3K9 peptide product was detected with 0.5 ug/mL rabbit polyclonal anti-monomethyl histone H3K9 antibody (Abcam Inc., Cambridge, MA) and 20 ug/mL each streptavidin-coated donor and anti-rabbit IgG acceptor AlphaScreen beads. Antibody and beads were added in a 1ul dispense, for a final volume of 4ul, and plates were incubated, protected from the light, for 10 min at room temperature. Microplates were then read on an EnVision multilabel plate reader using the 1,536 plate HTS AlphaScreen aperture (excitation time 80 ms, measurement time 240 ms).
Background: In qHTS, concentration-response curves come from the screen itself.
On to `CCCN1C2CCCC1CC(NC(=O)NC13CC4CC(CC(C4)C1)C3)C2` (configuration not stated), for which the activity, negative = inhibition is -2.35% [at 0.501 µM].

Regarding `COc1cc2c(cc1OC)C(/C=C/c1ccco1)=NCC2`, the Potency is 50.1 µM (active).

On to `COc1ccc(Cc2nc3ccc(C(=O)NCC4CCOCC4)cc3o2)cc1OC`, for which the “activity, negative = inhibition” value was 31.4% [at 102 µM].

Turning to `O=C1CCCN1C(=O)COc1ccc([N+](=O)[O-])cc1`, the “activity, negative = inhibition” value is 4.7%.

On to `O=C1C=C(c2cccc(Br)c2)C[C@@H](c2ccc(F)cc2)C1`, for which the activity, negative = inhibition was -5.82% [at 0.501 µM].

`COc1cc(C(=O)NCC(c2ccco2)N2CCCC2)ccc1OCc1ccccc1` (configuration not stated): the Potency result is “inactive”.

In the case of `N#CC1(NC(=O)COC(=O)CCN=C2NS(=O)(=O)c3ccccc32)CCCCC1`, the Potency is 79.4 µM (active).

Consider `COc1ccccc1CCNC(=O)c1c(C)nn(CC(C)C)c1Cl`, for which the “activity, negative = inhibition” value was 46.5% [at 102 µM].

On to `C=CCC(NC(=O)Cc1ccccc1)C(=O)NCCC` (configuration not stated), for which the activity, negative = inhibition was 5.83% [at 0.501 µM].

Consider `CCOC(=O)c1c(NC(=O)COc2cc(C)ccc2C(C)C)sc(C)c1C`, for which the Potency was 1.78 µM (active).

For the compound `O=C1CN(C(=O)Nc2ccccc2C(F)(F)F)C(c2ccccc2)c2c(sc3c2CCCC3)N1` (configuration not stated), the “activity, negative = inhibition” value was -25.3%.

Regarding `CCCCN(CC)CCCNC(=O)c1nn(C)c2c1CSc1ccccc1-2`, the “activity, negative = inhibition” value is -31.4%.

Turning to `C=CCn1c(SCc2csc(C)n2)nc2scc(-c3ccc(C)o3)c2c1=O`, the Potency was 10 µM (active).

With `O=C(NCc1ccccc1Cl)C(=O)NCC1CCCN1S(=O)(=O)c1cccs1` (configuration not stated), the activity, negative = inhibition is 1.3% [at 102 µM].

On to `OC(COc1cccc2ccccc12)CN1CCN(c2ccccn2)CC1` (configuration not stated), for which the Potency was 50.1 µM (active).

With `COc1ccc(-c2nc3ccccc3o2)cc1NC(=O)c1cc([N+](=O)[O-])ccc1N1CCOCC1`, the “activity, negative = inhibition” value is 3.44%.

As for `CCCCC(=O)Nc1ccc(C(=O)NCCCn2ccnc2)cc1`, the Potency was 12.6 µM (active).

In the case of `O=C(Nc1ccc(C2CC2(Cl)Cl)cc1)c1cccc([N+](=O)[O-])c1` (configuration not stated), the “activity, negative = inhibition” value was 5.58% [at 102 µM].

For `Cc1cc(-c2ccccc2)n2nc(-c3ccccc3)cc2n1`, the “activity, negative = inhibition” value is 276%.

Take `CCN1CCN(CC(=O)Nc2sc3c(c2C#N)CCC3)CC1`: the Potency is 70.8 µM (active).

Turning to `Cc1cc(C(=O)OCC(=O)Nc2ccccc2Cl)c(C)o1`, the activity, negative = inhibition is -9.85% [at 12.7 µM].

For `CCOc1ccccc1NC(=O)CSc1ncc(S(=O)(=O)c2ccc(C(C)(C)C)cc2)c(=O)[nH]1`, the “activity, negative = inhibition” value is 3.14%.

Take `C=CCn1c(SCc2c(C)noc2C)nc2sc3c(c2c1=O)CCC(C)C3` (configuration not stated): the Potency was 39.8 µM (active).

For the compound `COc1ccccc1-n1ccnc(SCC(=O)NC2CCCCC2)c1=O`, the “activity, negative = inhibition” value is -32.6% [at 102 µM].

In the case of `O=C1CN(C(=O)COc2c(Cl)cccc2Cl)c2ccccc2N1`, the “activity, negative = inhibition” value is -3.18% [at 102 µM].

On to `Cc1cc(NC(=O)CC(C)C)cc(-c2nc3ncccc3o2)c1O`, for which the “activity, negative = inhibition” value is 2.52%.

For the compound `COc1ccc(CNc2ncnc3ccccc23)cc1`, the activity, negative = inhibition was 7.39% [at 102 µM].

As to `O=C(CNC(=O)c1ccc(Br)o1)NCC1CCCO1` (configuration not stated), the “activity, negative = inhibition” value was 36.6% [at 102 µM].

On to `COc1cc(OC)cc(-c2c(-c3cccs3)c3cc(-c4ccc(OC)nc4)ccc3n2C)c1`, for which the “activity, negative = inhibition” value was 0.323% [at 0.501 µM].

Regarding `O=C(CSc1nnc(CNC(=O)c2ccccc2)n1-c1ccc(F)cc1)Nc1ccccc1F`, the “activity, negative = inhibition” value was -18.3%.

For the compound `Cc1cccc(C)c1NC(=O)CSc1ccc([N+](=O)[O-])cn1`, the “activity, negative = inhibition” value was -14.7%.

Regarding `CC(C)c1ccc(C2C(C#N)=C(N)Oc3c2oc(CO)cc3=O)cc1` (configuration not stated), the “activity, negative = inhibition” value is 10.4% [at 102 µM].

Turning to `CCOc1cccc(-c2nnc(SCC(=O)NC3CC3)n2C)c1`, the “activity, negative = inhibition” value was -2.25% [at 102 µM].

As for `CCc1nnc(NC(=O)Cc2cccs2)s1`, the “activity, negative = inhibition” value was 5.33% [at 102 µM].

For `Cc1cc(=O)[nH]c(SCC(=O)Nc2ccc(Br)cc2)n1`, the “activity, negative = inhibition” value was 10.1% [at 12.7 µM].

Consider `CN(C(=O)COC(=O)c1cc(=O)[nH]c2ccccc12)C1CCCCC1`, for which the “activity, negative = inhibition” value was -20.6% [at 2.33 µM].

Take `O=S(=O)(c1ccc(SCc2ccccc2)nc1)N1CCCCCC1`: the “activity, negative = inhibition” value is -5.2% [at 12.7 µM].

Turning to `C=C(C)C1CC=C(C)/C(=N\NC(=O)CNc2ccccc2OC)C1` (configuration not stated), the Potency was 35.5 µM (active).

For the compound `CCc1nc2ccc(C(=O)N3CCN(c4cc(Cl)ccc4C)CC3)cc2nc1CC`, the “activity, negative = inhibition” value was 9.41%.

For the compound `Cc1nc(C)c(C(=O)Nc2ccc(C)c(F)c2)o1`, the “activity, negative = inhibition” value is 20.5% [at 12.7 µM].

Turning to `Cc1cc(N=Nc2ccc3ccccc3c2)ccc1O`, the Potency was 35.5 µM (active).

`Cc1nn(-c2ccccc2)c(Cl)c1C(=O)Nc1ccccc1`: the activity, negative = inhibition was 50.1% [at 12.7 µM].

Take `OCC(CO)NC1C[C@](O)(CO)[C@@H](O)[C@H](O)[C@H]1O` (some centres not stated): the “activity, negative = inhibition” value is 19.5%.

For `CCCCn1c(N)c(N(CC(C)C)C(=O)CSc2ccc([N+](=O)[O-])cc2)c(=O)[nH]c1=O`, the Potency was 50.1 µM (active).

Consider `Cc1cc([N+](=O)[O-])ccc1NC1CCCC1`, for which the “activity, negative = inhibition” value is -0.358%.

Turning to `COCCCNC(=S)NCCNc1nc2cc(C)c(C)cc2cc1C#N`, the “activity, negative = inhibition” value was 20%.

On to `O=C(O)c1cc(S(=O)(=O)N(Cc2ccccc2)c2cccc(C(F)(F)F)c2)ccc1Cl`, for which the activity, negative = inhibition is 7.94% [at 102 µM].
